# From PubChem BioAssay (NCATS)
# Results filed as inconclusive are left out. The source made the active and inactive calls. The call rests on the fitted dose curve; tested in HEK293 reporter line.
# Test: qHTS for Inhibitors of the Functional Ribonucleoprotein Complex (vRNP) of Lassa (LASV) Arenavirus: LASV Primary Screen - GLuc reporter signal (AID 1347082); further: nearly all actives have a fitted effect of over 60% in size
# Conditions: LASV minigenome vRNP, Gaussia luciferase reporter; series mostly up to 57.5 µM; activity change, negative = inhibition: at the top concentration
# On the % scale 0 is the no-effect control and ±100 the full control effect; potency means the concentration at half of the fitted maximal effect.
SMILES,"activity change, negative = inhibition",Potency
CCN(c1ccccc1)c1cc(NC)[n+](C)c(C)n1,0.489% (inactive),–
OC[C@H]1O[C@@H](n2cnc3c2NC=NC[C@@H]3O)C[C@H]1O,5.13% (inactive),–
Clc1ccc(-c2nc3sccn3c2C=NOCc2ccc(Cl)c(Cl)c2)cc1,-18.2% (inactive),–
OCc1ccccn1,3.16% (inactive),–
CCCCCCCCCCCCCC(=O)OC(C)C,6.43% (inactive),–
Cc1ccccc1C(C(=O)NC1CCCC1)N(C(=O)Cn1cnc2ccccc21)c1cccc(F)c1 (stereo not given),3.87% (inactive),–
CCOc1ccc(Cc2cc([C@@H]3O[C@H](CO)[C@@H](O)[C@H](O)[C@@H]3O)ccc2Cl)cc1,8.19% (inactive),–
CC(C)(C)C(=O)Oc1ccc2c(c1)nc(NC(=O)c1cccc([N+](=O)[O-])c1)n2CCCO,-0.847% (inactive),–
Nc1ccccc1N,-14.8% [at 115 µM] (inactive),–
N=C1N=C(N)c2cc3ccccc3cc21,-27.5% [at 115 µM] (inactive),–
Nc1cccc(S(=O)(=O)N2CCCN(S(=O)(=O)c3ccc4c(c3)OCCO4)CC2)c1,-25.4% (inactive),–
O=C(O)CNC(=O)CNC(=O)CNC(=O)CSC(=O)c1ccccc1,-3.8% (inactive),–
COc1cc2c(cc1OC)C(=O)CC2,-5.37% (inactive),–
CS(=O)(=O)Nc1ccc([N+](=O)[O-])cc1Oc1ccccc1,–,inactive
OCCCc1ccccc1,–,inactive
CN(C)CC/C=C1/c2ccccc2COc2ccc(CC(=O)O)cc21,-1.19% (inactive),–
COc1ccccc1O,21.3% [at 115 µM] (inactive),–
Nc1ccc(S(=O)(=O)Nc2ccccc2)cc1,2.38% (inactive),–
Cn1cncc1[C@@](N)(c1ccc(Cl)cc1)c1ccc2c(c1)c(-c1cccc(Cl)c1)cc(=O)n2C,-29.7% (inactive),–
NC(=O)Nc1cc(-c2cccc(F)c2)sc1C(=O)N[C@H]1CCCNC1,–,1220 nM (active)
O=C1C(CCC(O)c2ccc(F)cc2)C(c2ccc(O)cc2)N1c1ccc(F)cc1 (stereo not given),-0.52% (inactive),–
COc1nc(C)cnc1NS(=O)(=O)c1cccnc1-c1ccc(-c2nnco2)cc1,-3.5% (inactive),–

# Test: qHTS for Inhibitors of the Functional Ribonucleoprotein Complex (vRNP) of Lassa (LASV) Arenavirus: Viability assay - alamar blue signal for LASV Primary Screen (AID 1347083); further: nearly all actives have a fitted effect of over 80% in size
# Conditions: cell viability, alamar blue fluorescence (LASV minigenome counter-screen); series mostly up to 57.5 µM; activity change, negative = reduced viability: at the top concentration
SMILES,Potency,"activity change, negative = reduced viability"
C[C@@H](N)C1CCC(C(=O)Nc2ccncc2)CC1 (stereo not given in full),21700 nM (active),–
C=CCn1c(=O)c2cnc(Nc3ccc(N4CCN(C)CC4)cc3)nc2n1-c1cccc(C(C)(C)O)n1,172 nM (active),–
C[C@@H](O[C@H]1OCCN(Cc2n[nH]c(=O)[nH]2)[C@@H]1c1ccc(F)cc1)c1cc(C(F)(F)F)cc(C(F)(F)F)c1,–,-32.7% (inactive)
CCn1cc(C(=O)O)c(=O)c2cc3c(cc21)OCO3,inactive,–
COc1ccc2c(c1)CC[C@H]1[C@@H]2CC[C@]2(C)[C@@H](NCCCCCCN3C(=O)C=CC3=O)CC[C@H]12,–,-0.964% (inactive)
NCCO,–,10.6% [at 115 µM] (inactive)
CCCCCN(CCC12CC3CC(CC(C3)C1)C2)C(=O)NCCCc1ccncc1,–,13% (inactive)
N[C@H]1C(O)O[C@H](CO)[C@@H](O)[C@@H]1O (stereo not given in full),–,7.91% (inactive)
O=C(NO)c1ccccc1,–,-12.3% [at 115 µM] (inactive)
Cc1[nH]nc2ccc(-c3cncc(OC[C@@H](N)Cc4ccccc4)c3)cc12,172 nM (active),–
Cc1cn(-c2cc(NC(=O)c3ccc(C)c(Nc4nccc(-c5cccnc5)n4)c3)cc(C(F)(F)F)c2)cn1,–,9.99% (inactive)
O=C(O)c1ccc2cc(-c3ccc(O)c(C45CC6CC(CC(C6)C4)C5)c3)ccc2c1,–,1.07% (inactive)
Clc1ccccc1CN1CCc2sccc2C1,inactive,–
NC(=O)c1ccc(I)c([N+](=O)[O-])c1,–,-14.7% (inactive)
C[N+]1(C)C2CC(OC(=O)[C@H](CO)c3ccccc3)CC1C1OC12 (stereo not given in full),inactive,–
O=[N+]([O-])c1cccc(S(=O)(=O)NCCNS(=O)(=O)c2cccc([N+](=O)[O-])c2)c1,–,-5.11% (inactive)
N#C/C(=C1\SCC(c2ccccc2Cl)S1)n1ccnc1 (stereo not given),–,-5.8% (inactive)
CCN(c1ccccc1)c1cc(NC)[n+](C)c(C)n1,–,-8.4% (inactive)
OC[C@H]1O[C@@H](n2cnc3c2NC=NC[C@@H]3O)C[C@H]1O,–,-11.9% (inactive)
Clc1ccc(-c2nc3sccn3c2C=NOCc2ccc(Cl)c(Cl)c2)cc1,–,-8.68% (inactive)
OCc1ccccn1,–,12.1% (inactive)
CCCCCCCCCCCCCC(=O)OC(C)C,–,7.34% (inactive)
Cc1ccccc1C(C(=O)NC1CCCC1)N(C(=O)Cn1cnc2ccccc21)c1cccc(F)c1 (stereo not given),–,-6.57% (inactive)
CCOc1ccc(Cc2cc([C@@H]3O[C@H](CO)[C@@H](O)[C@H](O)[C@@H]3O)ccc2Cl)cc1,–,-14.3% (inactive)
CC(C)(C)C(=O)Oc1ccc2c(c1)nc(NC(=O)c1cccc([N+](=O)[O-])c1)n2CCCO,–,0.139% (inactive)
Nc1ccccc1N,–,-30.7% [at 115 µM] (inactive)
N=C1N=C(N)c2cc3ccccc3cc21,–,-35.1% [at 115 µM] (inactive)
Nc1cccc(S(=O)(=O)N2CCCN(S(=O)(=O)c3ccc4c(c3)OCCO4)CC2)c1,–,-8.21% (inactive)
